Laboratory results: PubChem BioAssay (Tox21)
Inconclusive results are not listed. Activity calls are given as the source filed them. Unless noted, the call rests on the fitted dose curve; in most records, active means well fitted curve in the direction sought with a large enough effect in the repeat runs; inconclusive means weak or mixed curves; inactive means no such curve, though single readings can be large; an effect the other way counts as inactive or inconclusive.

Columns and labels:
[1] = target: Thyrotropin receptor (Homo sapiens) (UniProt P16473); assay: qHTS assay to identify small molecule agonists of the thyroid stimulating hormone receptor (TSHR) signaling pathway (AID 1224843; calls by dose curve; further: nearly all actives have a fitted effect of over 45% in size)
Summary of the method: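 Cell line HEK293 with TSHR; density 800/well. Exposure 30 min RT. Readout HTRF cAMP (cAMP-d2/anti-cAMP-cryptate), 1 h RT before reading.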

[2] = qHTS assay to identify small molecule agonists of the hypoxia (HIF-1) signaling pathway - cell viability counter screen (AID 1224844; calls by dose curve; further: nearly all actives have a fitted effect of over 50% in size; further: potency means the concentration at half of the fitted maximal effect)
Summary of the method: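 HRE-bla ME-180 cells in medium with 0.5% dialyzed FBS were preincubated 5 hrs at 37C, exposed to compounds for 17 hrs, then viability was read as CellTiter-Glo luminescence after 30 min at room temperature, in the reporter wells.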

[3] = qHTS assay to identify small molecule agonists of H2AX (AID 1224845; active means well fitted activation curve with a large enough effect in the signal ratio in the repeat runs, not every such curve was filed as active; the % refers to the signal ratio)
Summary of the method: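 Wild-type CHO-K1 cells plated overnight, then exposed 3 hr at 37C to compounds at 15 concentrations (0.76% DMSO). Lysed, then HTRF anti-pH2AX(S139)-cryptate/anti-H2AX-d2 detection after 24 hr at room temperature; emissions 665 and 620 nm.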

[4] = qHTS assay to identify small molecule agonists of the hypoxia (HIF-1) signaling pathway (AID 1224846; active means well fitted activation curve with a large enough effect in the signal ratio in the repeat runs, not every such curve was filed as active; the % refers to the signal ratio)
Summary of the method: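 HRE-bla ME-180 cells (beta-lactamase reporter under hypoxia response element) were plated at 2,000 cells/well in medium with 0.5% dialyzed FBS, rested 5 hrs, then given compounds in DMSO for 17 hrs at 37C, 5% CO2. Reporter induction was read with CCF4-AM FRET substrate.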

[5] = qHTS assay to identify small molecule agonists of H2AX - cell viability counter screen (AID 1224847; calls by dose curve; further: nearly all actives have a fitted effect of over 30% in size; further: potency means the concentration at half of the fitted maximal effect)
Summary of the method: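 CHO-K1 wt, 1000 cells/well, o/n 37C; cpds 15 conc, 3 h 37C, 0.76% DMSO; CellTiter-Glo, 30 min RT, luminescence.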

[6] = qHTS RealTime-Glo MT Cell Viability Assay in HEK293 cells - 32 hour (AID 1224868); further: nearly all actives have a fitted effect of over 50% in size; further: potency means the concentration at half of the fitted maximal effect
Summary of the method: (§1)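 Tox21 10K qHTS, HEK293, 600 cells/well, RealTime-Glo reagent co-dispensed with cells; 5 h preincubation, compound by pintool, 37 C, luminescence at 0–40 h.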

[7] = A CellTox Green Cytotoxicity Assay to monitor cytotoxicity in HEK293 cells - 0 hour (AID 1224869); further: nearly all actives have a fitted effect of over 50% in size; further: potency means the concentration at half of the fitted maximal effect
Summary of the method: (§2)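 HEK293 cells premixed with CellTox Green dye were seeded at 600 cells/well and left 5 h at 37 C/5% CO2 before pin transfer of 23 nL compound in DMSO. Fluorescence from dye bound to dead-cell DNA was read during 40 h treatment.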

[8] = qHTS RealTime-Glo MT Cell Viability Assay in HepG2 cells - 40 hour (AID 1224870); further: nearly all actives have a fitted effect of over 50% in size; further: potency means the concentration at half of the fitted maximal effect
Summary of the method: (§3)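 HepG2 cells mixed with RealTime-Glo MT reagents (NanoLuc plus cell-permeant prosubstrate) were seeded at 600 cells/well, incubated 5 h at 37 C/5% CO2, then pinned with compounds in DMSO; nonlytic luminescence tracked viability during 40 h treatment.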

[9] = qHTS RealTime-Glo MT Cell Viability Assay in HEK293 cells - 16 hour (AID 1224872); further: nearly all actives have a fitted effect of over 50% in size; further: potency means the concentration at half of the fitted maximal effect
Summary of the method: as §1

[10] = qHTS RealTime-Glo MT Cell Viability Assay in HepG2 cells - 8 hour (AID 1224873); further: nearly all actives have a fitted effect of over 55% in size
Summary of the method: as §3

[11] = qHTS RealTime-Glo MT Cell Viability Assay in HEK293 cells - 40 hour (AID 1224874); details: RealTime-Glo luminescence; max response: active compounds read low; further: nearly all actives have a fitted effect of over 50% in size; further: potency means the concentration at half of the fitted maximal effect
Summary of the method: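 HEK293 cells mixed with RealTime-Glo reagents (NanoLuc plus cell-permeant prosubstrate) at 600 cells/well, preincubated 5 h at 37 C/5% CO2, then given 23 nL compound in DMSO. Nonlytic luminescence from viable cells was read at 0, 8, 16, 24, 32 and 40 h.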

[12] = A CellTox Green Cytotoxicity Assay to monitor cytotoxicity in HEK293 cells - 24 hour (AID 1224875); further: nearly all actives have a fitted effect of over 45% in size; further: potency means the concentration at half of the fitted maximal effect
Summary of the method: as §2

[13] = A CellTox Green Cytotoxicity Assay to monitor cytotoxicity in HepG2 cells - 16 hour (AID 1224876); further: nearly all actives have a fitted effect of over 45% in size; further: potency means the concentration at half of the fitted maximal effect
Summary of the method: (§4)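 HepG2 cells were seeded together with the CellTox Green dye at 600 cells/well, left 5 h at 37 C/5% CO2, then given compounds in DMSO. Fluorescence from dye bound to dead-cell DNA was read repeatedly over 40 h of treatment at 37 C.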

[14] = qHTS RealTime-Glo MT Cell Viability Assay in HepG2 cells - 32 hour (AID 1224877); further: nearly all actives have a fitted effect of over 55% in size; further: potency means the concentration at half of the fitted maximal effect
Summary of the method: (§5)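 Cells + NanoLuc/prosubstrate dispensed (600 cells/well) → 5 h at 37 C/5% CO2 → compounds in DMSO transferred → 40 h incubation at 37 C, luminescence read at 0, 8, 16, 24, 32, 40 h.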

[15] = A CellTox Green Cytotoxicity Assay to monitor cytotoxicity in HepG2 cells - 24 hour (AID 1224878); further: nearly all actives have a fitted effect of over 45% in size; further: potency means the concentration at half of the fitted maximal effect
Summary of the method: as §4

[16] = qHTS RealTime-Glo MT Cell Viability Assay in HepG2 cells - 24 hour (AID 1224867); further: nearly all actives have a fitted effect of over 50% in size
Summary of the method: as §5

[17] = A CellTox Green Cytotoxicity Assay to monitor cytotoxicity in HEK293 cells - 40 hour (AID 1224871); further: nearly all actives have a fitted effect of over 45% in size; further: potency means the concentration at half of the fitted maximal effect
Summary of the method: as §2

[18] = A CellTox Green Cytotoxicity Assay to monitor cytotoxicity in HepG2 cells - 40 hour (AID 1224879); further: nearly all actives have a fitted effect of over 40% in size; further: potency means the concentration at half of the fitted maximal effect
Summary of the method: as §4

[19] = qHTS assay to identify small molecule agonists of the estrogen related receptor (ERR) signaling pathway from Tox21 library (AID 1224849; calls by dose curve; further: nearly all actives have a fitted effect of over 15% in size); details: ERR reporter cell line, ONE-Glo luciferase, 18 h; at 92.4 µM (top of the series) unless noted
Summary of the method: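 ERR reporter cell line (NTP) seeded, rested 6 h at 37 C/5% CO2, then pinned with Tox21 compounds in DMSO. After 18 h at 37 C, ONE-Glo luciferase luminescence was read following 30 min at room temperature.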

[20] = qHTS assay to identify small molecule antagonists of the estrogen related receptor (ERR) signaling pathway from Tox21 library (AID 1224848); further: nearly all actives have a fitted effect of over 50% in size
Summary of the method: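 Screening used an ERR reporter line supplied by NTP, exposed for 18 h at 37 C to library compounds delivered in DMSO. Signal was luciferase luminescence developed with ONE-Glo at room temperature for 30 min.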
On the % scale 0 is the no-effect control and ±100 the full control effect.

Thyrotropin receptor (Homo sapiens), sequence (P16473 whole entry, looked up): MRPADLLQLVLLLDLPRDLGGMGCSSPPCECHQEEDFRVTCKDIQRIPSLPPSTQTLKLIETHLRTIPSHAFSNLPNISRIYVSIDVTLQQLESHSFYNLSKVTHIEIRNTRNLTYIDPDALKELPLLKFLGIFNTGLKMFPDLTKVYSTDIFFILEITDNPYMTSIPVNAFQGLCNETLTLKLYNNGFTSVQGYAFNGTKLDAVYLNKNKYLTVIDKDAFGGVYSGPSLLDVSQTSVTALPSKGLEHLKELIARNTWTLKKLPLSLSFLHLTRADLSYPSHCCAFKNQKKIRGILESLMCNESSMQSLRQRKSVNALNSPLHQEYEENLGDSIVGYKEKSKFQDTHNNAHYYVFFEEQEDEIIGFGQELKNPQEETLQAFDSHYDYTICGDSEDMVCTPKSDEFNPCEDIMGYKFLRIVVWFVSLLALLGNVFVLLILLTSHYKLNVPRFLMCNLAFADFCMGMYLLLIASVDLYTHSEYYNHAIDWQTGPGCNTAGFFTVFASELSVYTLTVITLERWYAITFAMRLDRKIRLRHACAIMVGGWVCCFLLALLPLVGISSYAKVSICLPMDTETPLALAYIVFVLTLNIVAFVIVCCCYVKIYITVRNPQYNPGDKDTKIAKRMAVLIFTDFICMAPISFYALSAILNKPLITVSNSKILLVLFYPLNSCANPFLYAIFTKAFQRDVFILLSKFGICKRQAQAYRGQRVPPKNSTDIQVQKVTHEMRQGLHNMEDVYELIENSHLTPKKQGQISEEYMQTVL

C/C=C/C=C/CCCCCCCO
inactive: Potency [1] | Potency [2] | Potency [3] | outcome [4] | Potency [5] | Potency [6] | Potency [7] | Potency [8] | Potency [9] | Potency [10] | max response [11] -18.5% | Potency [12] | Potency [13] | Potency [14] | Potency [15]

CCOC(=O)c1ccccc1OC
inactive: Potency [1] | Potency [2] | Potency [3] | outcome [4] | Potency [5] | Potency [16] | Potency [6] | Potency [7] | Potency [8] | Potency [17] | Potency [9] | Potency [10] | Potency [12] | Potency [13] | Potency [14] | Potency [15] | Potency [18]

Cc1nc2ccccc2s1
inactive: Potency [1] | Potency [2] | Potency [3] | outcome [4] | Potency [5] | Potency [16] | Potency [6] | Potency [7] | Potency [8] | Potency [17] | Potency [9] | Potency [10] | Potency [12] | Potency [13] | Potency [14] | Potency [15] | Potency [18]

O=C(O)c1snc(Cl)c1Cl
inactive: Potency [1] | Potency [2] | Potency [3] | outcome [4] | Potency [5] | Potency [16] | Potency [6] | Potency [7] | Potency [8] | Potency [17] | Potency [9] | Potency [10] | Potency [12] | Potency [13] | Potency [14] | Potency [15] | Potency [18]

O=C(CCCCCCC(=O)Nc1ccccc1)NO
inactive: Potency [1] | Potency [3] | outcome [4] | Potency [5] | Potency [7] | Potency [13] | Potency [15]
active: Potency [2] 1.69 µM | Potency [6] 2.39 µM | Potency [8] 4.77 µM | Potency [9] 2.68 µM | Potency [11] 2.39 µM | Potency [18] 2.68 µM

CC(=O)OCC(=O)[C@@]12OC(C)(C)O[C@@H]1C[C@H]1[C@@H]3C[C@H](F)C4=CC(=O)C=C[C@]4(C)[C@@]3(F)[C@@H](O)C[C@@]12C
inactive: Potency [1] | Potency [2] | Potency [3] | outcome [4] | Potency [5] | Potency [16] | Potency [7] | Potency [8] | Potency [9] | Potency [10] | Potency [13] | Potency [14] | Potency [15] | Potency [18]

CCCOC(=O)c1ccc(C(=O)OCCC)nc1
inactive: Potency [1] | Potency [2] | Potency [3] | outcome [4] | Potency [5] | Potency [16] | Potency [6] | Potency [7] | Potency [8] | Potency [9] | Potency [10] | max response [11] 7.22% | Potency [12] | Potency [13] | Potency [14] | Potency [15] | Potency [18]

CC#N
inactive: Potency [1] | Potency [2] | Potency [3] | outcome [4] | activity change, positive = activation [19] 6.68% | Potency [16] | Potency [6] | Potency [7] | Potency [8] | Potency [17] | Potency [9] | Potency [10] | max response [11] 1.57% | Potency [12] | Potency [13] | Potency [14] | Potency [15] | Potency [18]

CCCOC(=O)c1ccc(N)cc1
inactive: Potency [1] | Potency [2] | Potency [3] | outcome [4] | Potency [5] | Potency [16] | Potency [6] | Potency [7] | Potency [8] | Potency [17] | Potency [9] | Potency [10] | max response [11] -15% | Potency [12] | Potency [13] | Potency [15] | Potency [18]

O=S(=O)(c1ccccc1)c1ccc(Cl)cc1
inactive: Potency [1] | Potency [2] | Potency [3] | outcome [4] | Potency [16] | Potency [6] | Potency [7] | Potency [8] | Potency [17] | Potency [9] | Potency [10] | max response [11] -0.98% | Potency [12] | Potency [13] | Potency [14] | Potency [15] | Potency [18]

CC1=CC(O)CC(C)(C)C1 (configuration not stated)
inactive: Potency [1] | Potency [2] | Potency [3] | outcome [4] | activity change, positive = activation [19] 1.93% | Potency [16] | Potency [6] | Potency [7] | Potency [8] | Potency [9] | Potency [10] | max response [11] 8.3% | Potency [12] | Potency [13] | Potency [14] | Potency [15] | Potency [18]

C[Si]1(C)O[Si](C)(C)O[Si](C)(C)O1
inactive: Potency [1] | Potency [2] | Potency [3] | outcome [4] | Potency [20] | activity change, positive = activation [19] -9.67% | Potency [16] | Potency [6] | Potency [7] | Potency [8] | Potency [17] | Potency [9] | Potency [10] | max response [11] 0.932% | Potency [12] | Potency [13] | Potency [14] | Potency [15] | Potency [18]

CN1C(=O)CC(C)(c2ccccc2)C1=O (configuration not stated)
inactive: Potency [1] | Potency [2] | outcome [4] | Potency [5] | Potency [20] | activity change, positive = activation [19] 2.7% [at 42.5 µM] | Potency [16] | Potency [6] | Potency [7] | Potency [8] | Potency [17] | Potency [9] | Potency [10] | max response [11] -3.29% | Potency [12] | Potency [13] | Potency [14] | Potency [15] | Potency [18]

NC(=O)N(O)[C@@H]1COc2cc(OCc3ccccc3)ccc21
inactive: Potency [1] | Potency [2] | Potency [3] | outcome [4] | Potency [16] | Potency [7] | Potency [8] | Potency [9] | Potency [10] | Potency [12] | Potency [13]

CCCCCCCCCCCCCCC[C@H](O)[C@@H](N)CO
active: Potency [5] 49.2 µM | Potency [6] 23.9 µM | Potency [7] 19 µM | Potency [17] 23.9 µM | Potency [9] 21.3 µM | Potency [11] 26.8 µM | Potency [12] 21.3 µM | Potency [13] 23.9 µM | Potency [14] 26.8 µM | Potency [15] 26.8 µM | Potency [18] 26.8 µM
inactive: Potency [1] | Potency [2] | Potency [3]
